Assay [1] addresses Ribosomal protein S6 kinase alpha-6 (Homo sapiens) (UniProt Q9UK32). The following applies: at 1 µM.
For assay [2], the target named is T1, Serine/threonine-protein kinase Sgk1 (Homo sapiens) (UniProt O00141).
T1 sequence (whole entry): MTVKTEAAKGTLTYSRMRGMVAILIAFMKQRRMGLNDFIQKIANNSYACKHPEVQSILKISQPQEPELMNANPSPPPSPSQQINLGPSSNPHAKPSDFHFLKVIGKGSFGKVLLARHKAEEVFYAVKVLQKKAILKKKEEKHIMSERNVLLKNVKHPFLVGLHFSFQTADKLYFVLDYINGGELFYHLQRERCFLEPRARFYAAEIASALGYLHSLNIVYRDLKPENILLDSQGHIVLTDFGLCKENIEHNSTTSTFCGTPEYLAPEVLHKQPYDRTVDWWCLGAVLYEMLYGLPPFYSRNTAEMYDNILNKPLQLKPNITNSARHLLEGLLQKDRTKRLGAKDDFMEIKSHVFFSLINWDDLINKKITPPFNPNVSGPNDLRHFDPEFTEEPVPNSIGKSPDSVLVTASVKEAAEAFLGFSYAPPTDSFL
The following applies: at 0.1 µM.

Assay [3] deals with T1, Serine/threonine-protein kinase Sgk1 (Homo sapiens). Conditions: at 1 µM.
Assay [4] deals with T2, Serine/threonine-protein kinase Sgk2 (Homo sapiens) (UniProt Q9HBY8).
T2 sequence (whole entry): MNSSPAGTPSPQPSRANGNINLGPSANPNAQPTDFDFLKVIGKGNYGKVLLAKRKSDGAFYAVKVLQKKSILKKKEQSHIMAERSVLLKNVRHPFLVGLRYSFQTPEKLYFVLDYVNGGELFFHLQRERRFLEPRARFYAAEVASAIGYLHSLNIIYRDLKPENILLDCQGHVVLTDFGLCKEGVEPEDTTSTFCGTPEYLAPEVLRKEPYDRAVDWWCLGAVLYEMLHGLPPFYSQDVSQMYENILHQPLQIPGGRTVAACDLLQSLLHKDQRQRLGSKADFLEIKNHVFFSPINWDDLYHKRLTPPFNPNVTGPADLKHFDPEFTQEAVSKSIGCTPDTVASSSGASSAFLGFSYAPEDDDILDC
The following applies: at 0.1 µM.

For assay [5], the target named is T2, Serine/threonine-protein kinase Sgk2 (Homo sapiens). Conditions: at 1 µM.
Assay [6] deals with T3, Serine/threonine-protein kinase Sgk3 (Homo sapiens) (UniProt Q96BR1).
T3 sequence (whole entry): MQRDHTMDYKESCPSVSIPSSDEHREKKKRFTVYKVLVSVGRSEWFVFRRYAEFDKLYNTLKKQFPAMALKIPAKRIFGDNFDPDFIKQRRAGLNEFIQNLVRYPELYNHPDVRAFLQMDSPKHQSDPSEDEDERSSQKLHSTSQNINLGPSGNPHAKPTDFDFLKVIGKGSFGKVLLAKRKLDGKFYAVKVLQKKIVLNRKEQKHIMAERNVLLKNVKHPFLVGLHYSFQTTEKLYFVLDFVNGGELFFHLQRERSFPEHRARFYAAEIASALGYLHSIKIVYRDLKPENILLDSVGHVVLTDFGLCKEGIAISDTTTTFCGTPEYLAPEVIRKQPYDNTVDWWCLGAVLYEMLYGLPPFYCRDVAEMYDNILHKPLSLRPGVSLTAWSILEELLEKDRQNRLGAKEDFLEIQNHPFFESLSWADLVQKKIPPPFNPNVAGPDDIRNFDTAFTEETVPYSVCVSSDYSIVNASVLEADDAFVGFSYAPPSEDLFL
The following applies: at 0.1 µM.

Assay [7] deals with T3, Serine/threonine-protein kinase Sgk3 (Homo sapiens). Conditions: at 1 µM.
In assay [8] the target is 5'-AMP-activated protein kinase catalytic subunit alpha-1 (Homo sapiens) (UniProt Q13131). The following applies: at 0.1 µM.
Sequence of 5'-AMP-activated protein kinase catalytic subunit alpha-1 (Homo sapiens) (Q13131 whole entry, looked up): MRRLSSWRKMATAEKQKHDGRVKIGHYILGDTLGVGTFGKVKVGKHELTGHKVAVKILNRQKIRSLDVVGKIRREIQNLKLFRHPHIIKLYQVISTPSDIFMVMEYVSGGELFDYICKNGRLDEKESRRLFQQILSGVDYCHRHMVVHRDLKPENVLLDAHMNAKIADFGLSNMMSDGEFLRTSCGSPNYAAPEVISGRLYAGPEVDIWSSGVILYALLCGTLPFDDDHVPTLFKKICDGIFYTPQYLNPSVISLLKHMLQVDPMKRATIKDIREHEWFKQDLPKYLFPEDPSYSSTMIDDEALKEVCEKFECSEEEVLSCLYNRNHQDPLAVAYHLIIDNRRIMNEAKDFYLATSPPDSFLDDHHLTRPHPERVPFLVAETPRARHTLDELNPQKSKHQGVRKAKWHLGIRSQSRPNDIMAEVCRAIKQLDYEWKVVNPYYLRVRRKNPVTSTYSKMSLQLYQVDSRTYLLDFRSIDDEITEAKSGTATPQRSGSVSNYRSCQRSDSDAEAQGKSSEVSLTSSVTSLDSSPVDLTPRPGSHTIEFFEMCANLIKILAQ
For assay [9] the target is unchanged. The following applies: at 1 µM.
Assay [10] concerns the target 5'-AMP-activated protein kinase catalytic subunit alpha-2 (Homo sapiens) (UniProt P54646). Conditions: at 0.1 µM.
For assay [11] the target is unchanged. The following applies: at 1 µM.
The target in assay [12] is T4, NUAK family SNF1-like kinase 1 (Homo sapiens) (UniProt O60285).
T4 sequence (whole entry): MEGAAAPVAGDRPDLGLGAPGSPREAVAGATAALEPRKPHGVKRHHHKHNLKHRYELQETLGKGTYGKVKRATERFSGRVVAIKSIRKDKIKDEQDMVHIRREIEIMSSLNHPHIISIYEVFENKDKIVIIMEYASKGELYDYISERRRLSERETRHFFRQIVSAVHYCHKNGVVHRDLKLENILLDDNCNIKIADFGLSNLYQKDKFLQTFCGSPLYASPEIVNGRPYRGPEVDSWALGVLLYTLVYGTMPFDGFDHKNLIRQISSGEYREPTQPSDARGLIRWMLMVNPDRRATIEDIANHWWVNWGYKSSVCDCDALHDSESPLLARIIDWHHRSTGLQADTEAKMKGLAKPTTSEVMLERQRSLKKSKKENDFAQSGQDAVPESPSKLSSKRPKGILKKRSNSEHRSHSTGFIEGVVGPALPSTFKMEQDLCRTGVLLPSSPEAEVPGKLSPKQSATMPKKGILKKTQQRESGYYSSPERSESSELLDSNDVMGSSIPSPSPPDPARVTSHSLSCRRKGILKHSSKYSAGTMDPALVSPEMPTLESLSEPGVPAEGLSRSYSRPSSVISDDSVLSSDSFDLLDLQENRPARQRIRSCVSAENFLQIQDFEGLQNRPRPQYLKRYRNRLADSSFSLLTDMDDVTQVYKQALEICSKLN
Conditions: at 0.1 µM.

The target in assay [13] is T4, NUAK family SNF1-like kinase 1 (Homo sapiens). Conditions: at 1 µM.
For assay [14], the target named is T5, Serine/threonine-protein kinase BRSK1 (Homo sapiens) (UniProt Q8TDC3).
T5 sequence (whole entry): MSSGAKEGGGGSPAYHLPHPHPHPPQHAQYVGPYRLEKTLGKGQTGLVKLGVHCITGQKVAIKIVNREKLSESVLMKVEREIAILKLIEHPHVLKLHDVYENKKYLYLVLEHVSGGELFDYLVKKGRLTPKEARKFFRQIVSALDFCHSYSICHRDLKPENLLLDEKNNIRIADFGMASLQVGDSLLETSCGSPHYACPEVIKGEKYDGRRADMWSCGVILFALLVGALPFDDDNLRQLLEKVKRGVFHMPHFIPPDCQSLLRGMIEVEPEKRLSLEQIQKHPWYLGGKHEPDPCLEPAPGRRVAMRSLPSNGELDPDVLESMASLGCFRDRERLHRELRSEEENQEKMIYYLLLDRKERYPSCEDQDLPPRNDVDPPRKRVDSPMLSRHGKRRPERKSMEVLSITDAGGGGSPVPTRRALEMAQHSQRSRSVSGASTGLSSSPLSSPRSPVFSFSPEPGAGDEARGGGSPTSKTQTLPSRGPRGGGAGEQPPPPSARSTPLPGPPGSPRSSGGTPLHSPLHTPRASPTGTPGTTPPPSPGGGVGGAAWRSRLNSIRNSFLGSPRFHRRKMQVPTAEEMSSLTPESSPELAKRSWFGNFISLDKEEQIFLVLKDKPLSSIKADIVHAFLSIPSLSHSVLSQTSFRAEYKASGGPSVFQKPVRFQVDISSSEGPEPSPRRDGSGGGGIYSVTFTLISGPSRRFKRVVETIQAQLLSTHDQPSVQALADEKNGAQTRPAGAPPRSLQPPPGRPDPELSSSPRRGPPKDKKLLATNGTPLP
The following applies: at 0.1 µM.

In assay [15] the target is T5, Serine/threonine-protein kinase BRSK1 (Homo sapiens). Conditions: at 1 µM.
The target in assay [16] is T6, Serine/threonine-protein kinase BRSK2 (Homo sapiens) (UniProt Q8IWQ3).
T6 sequence (whole entry): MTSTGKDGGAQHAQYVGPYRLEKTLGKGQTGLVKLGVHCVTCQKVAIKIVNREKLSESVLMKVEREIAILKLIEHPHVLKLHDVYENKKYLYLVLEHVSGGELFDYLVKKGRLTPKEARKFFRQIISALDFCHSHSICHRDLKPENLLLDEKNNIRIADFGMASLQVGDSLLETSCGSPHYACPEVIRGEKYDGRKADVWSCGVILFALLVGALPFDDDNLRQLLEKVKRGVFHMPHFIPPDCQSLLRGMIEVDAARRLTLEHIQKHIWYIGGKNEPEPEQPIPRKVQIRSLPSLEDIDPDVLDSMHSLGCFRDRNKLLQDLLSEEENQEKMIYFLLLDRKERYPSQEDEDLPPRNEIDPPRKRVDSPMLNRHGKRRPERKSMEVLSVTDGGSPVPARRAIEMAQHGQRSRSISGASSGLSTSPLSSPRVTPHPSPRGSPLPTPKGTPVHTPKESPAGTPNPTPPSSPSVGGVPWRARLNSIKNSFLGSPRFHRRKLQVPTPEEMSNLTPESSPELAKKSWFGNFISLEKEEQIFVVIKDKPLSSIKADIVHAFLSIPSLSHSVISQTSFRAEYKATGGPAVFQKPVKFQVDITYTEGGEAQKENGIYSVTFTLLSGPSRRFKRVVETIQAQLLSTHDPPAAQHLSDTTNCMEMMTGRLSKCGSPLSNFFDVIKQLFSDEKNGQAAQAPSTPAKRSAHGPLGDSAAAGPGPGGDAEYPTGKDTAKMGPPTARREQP
Conditions: at 0.1 µM.

The target of assay [17] is T6, Serine/threonine-protein kinase BRSK2 (Homo sapiens). The following applies: at 1 µM.
Assay [18] addresses Calcium/calmodulin-dependent protein kinase type 1D (Homo sapiens) (UniProt Q8IU85). The following applies: at 0.1 µM.
Assay [19] shares this target. The following applies: at 1 µM.
Assay [20] addresses Calcium/calmodulin-dependent protein kinase type II subunit alpha (Homo sapiens) (UniProt Q9UQM7). The following applies: at 0.1 µM.

Sequence of Calcium/calmodulin-dependent protein kinase type II subunit alpha (Homo sapiens) (Q9UQM7 whole entry): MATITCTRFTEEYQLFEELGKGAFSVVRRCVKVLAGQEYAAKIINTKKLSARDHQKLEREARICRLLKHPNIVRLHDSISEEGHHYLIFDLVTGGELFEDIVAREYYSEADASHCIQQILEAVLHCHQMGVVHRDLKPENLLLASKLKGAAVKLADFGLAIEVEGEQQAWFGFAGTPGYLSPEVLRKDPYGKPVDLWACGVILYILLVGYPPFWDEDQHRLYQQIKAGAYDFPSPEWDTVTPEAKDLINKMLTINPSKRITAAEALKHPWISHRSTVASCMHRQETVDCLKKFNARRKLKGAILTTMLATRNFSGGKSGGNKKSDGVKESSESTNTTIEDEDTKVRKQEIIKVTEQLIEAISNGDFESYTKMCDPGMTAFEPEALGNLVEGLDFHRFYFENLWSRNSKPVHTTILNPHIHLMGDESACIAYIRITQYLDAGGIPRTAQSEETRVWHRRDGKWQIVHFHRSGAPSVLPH
Sequence of Calcium/calmodulin-dependent protein kinase type 1D (Homo sapiens) (Q8IU85 whole entry, looked up): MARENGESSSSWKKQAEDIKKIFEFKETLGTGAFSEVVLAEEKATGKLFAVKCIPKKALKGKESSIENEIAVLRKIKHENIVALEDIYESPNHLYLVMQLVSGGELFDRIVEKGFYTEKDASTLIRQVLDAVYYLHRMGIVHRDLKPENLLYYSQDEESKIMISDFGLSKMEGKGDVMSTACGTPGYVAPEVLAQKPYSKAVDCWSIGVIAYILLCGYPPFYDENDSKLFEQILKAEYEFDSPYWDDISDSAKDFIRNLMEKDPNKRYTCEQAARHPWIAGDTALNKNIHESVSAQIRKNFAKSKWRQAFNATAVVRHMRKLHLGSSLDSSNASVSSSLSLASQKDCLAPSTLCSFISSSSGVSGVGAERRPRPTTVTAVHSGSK
Sequence of 5'-AMP-activated protein kinase catalytic subunit alpha-2 (Homo sapiens) (P54646 whole entry, looked up): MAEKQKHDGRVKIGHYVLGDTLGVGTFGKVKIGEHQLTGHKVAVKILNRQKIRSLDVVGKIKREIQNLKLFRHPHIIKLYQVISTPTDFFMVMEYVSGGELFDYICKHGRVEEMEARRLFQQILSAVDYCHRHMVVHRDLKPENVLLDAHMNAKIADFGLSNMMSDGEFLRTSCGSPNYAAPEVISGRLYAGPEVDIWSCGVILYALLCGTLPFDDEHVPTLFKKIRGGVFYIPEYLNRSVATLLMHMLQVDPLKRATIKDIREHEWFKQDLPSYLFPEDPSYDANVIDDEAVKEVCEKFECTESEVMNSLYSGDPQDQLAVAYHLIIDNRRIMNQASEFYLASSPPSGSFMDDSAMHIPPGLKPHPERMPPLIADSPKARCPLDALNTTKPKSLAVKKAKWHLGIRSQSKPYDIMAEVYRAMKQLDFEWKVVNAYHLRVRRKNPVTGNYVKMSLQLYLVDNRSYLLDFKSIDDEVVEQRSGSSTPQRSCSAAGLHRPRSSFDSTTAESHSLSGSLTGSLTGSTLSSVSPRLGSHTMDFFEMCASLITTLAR
Sequence of Ribosomal protein S6 kinase alpha-6 (Homo sapiens) (Q9UK32 whole entry): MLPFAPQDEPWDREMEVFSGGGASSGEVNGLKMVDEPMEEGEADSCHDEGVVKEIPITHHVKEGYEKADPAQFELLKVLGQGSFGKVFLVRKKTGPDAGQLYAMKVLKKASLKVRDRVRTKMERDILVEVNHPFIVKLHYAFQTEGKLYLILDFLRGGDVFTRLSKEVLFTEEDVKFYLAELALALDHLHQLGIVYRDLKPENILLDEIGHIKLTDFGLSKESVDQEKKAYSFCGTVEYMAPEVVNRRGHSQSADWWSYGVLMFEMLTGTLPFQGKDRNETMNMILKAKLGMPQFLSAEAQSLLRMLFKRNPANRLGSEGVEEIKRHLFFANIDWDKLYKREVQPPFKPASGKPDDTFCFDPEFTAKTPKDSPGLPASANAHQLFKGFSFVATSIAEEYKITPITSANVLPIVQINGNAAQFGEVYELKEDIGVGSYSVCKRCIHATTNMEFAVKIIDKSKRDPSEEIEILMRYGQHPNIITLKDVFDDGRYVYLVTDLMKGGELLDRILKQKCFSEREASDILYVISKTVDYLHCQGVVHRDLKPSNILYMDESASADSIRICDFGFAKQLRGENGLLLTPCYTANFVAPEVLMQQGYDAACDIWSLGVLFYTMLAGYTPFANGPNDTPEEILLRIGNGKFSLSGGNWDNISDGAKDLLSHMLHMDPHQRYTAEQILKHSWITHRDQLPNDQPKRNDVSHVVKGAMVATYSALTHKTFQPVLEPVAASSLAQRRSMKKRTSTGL

For the compound `COc1ccc(-c2nn3ncccc3c2-c2ccnc(Nc3ccc4c(c3)OCCO4)n2)cc1`, the inhibition in [1] was 2.56%; in assay [2], 1.1%; in assay [3] it was 1.98%; in assay [4], -0.02%; in [5], 0.9%; in assay [6], -1.8%. In addition, the inhibition in assay [7] was 0.46%; in assay [8] it was 1.06%; in assay [9], 1.64%; in assay [10], 0.54%; in assay [11], 0.38%; in assay [12], -0.71%. In addition, the inhibition is 2.67% in assay [13]; -0.94% in assay [14]; 2.44% in assay [15]; 0.33% in assay [16]; 1.64% in assay [17]; 9.78% in assay [18]. Also, the results for the inhibition in assay [19] and in assay [20] were 0.03% and 0.38%, respectively.

With `Nc1nc(-c2cccc(Cl)c2)c(-c2ccc3ncccc3n2)s1`, the inhibition in assay [1] worked out at 2.73%; in [2], 4.41%; in assay [3], 5.86%; in assay [4] it was 2.07%; in assay [5] it was 3.59%; in assay [6], 4.35%. Also, the inhibition in assay [7] is 6.98%; in assay [8] it was 3.09%; in [9] it was 5.53%; in assay [10], 3.05%; in [11] it was 3.28%; in assay [12], -2.86%. Also, the inhibition in assay [13] is 5.81%; in assay [14] it was 0.2%; in assay [15], 1.68%; in [16] it was 1.95%; in assay [17], 4.51%; in assay [18], -0.44%. Besides, the inhibition stood at 0.6% in assay [19] and 3.5% in assay [20].

As to `FC(F)(F)c1cccc(-c2nn3ncccc3c2-c2ccnc(Nc3ccc4c(c3)OCCO4)n2)c1`, the inhibition in [1] was 2.56%; in assay [2], 1.35%; in [3] it was 1.1%; in assay [4], -3.49%; in assay [5] it was 0.76%; in assay [6], 5.14%. Moreover, the inhibition in assay [7] was 1.47%; in assay [8], 1.41%; in assay [9], 0.35%; in assay [10], 0.93%; in [11], 4.13%; in assay [12], 1.51%. For the same compound, the inhibition in assay [13] was 5.87%; in assay [14], 3.69%; in assay [15] it was 2.81%; in [16], 2.37%; in [17] it was 2.54%; in assay [18], -0.54%. For the same compound, the inhibition in [19] was 1.75%; in [20], 1.98%.

On to `CCCN(CCS(C)(=O)=O)Cc1ccc(-c2ccc3ncnc(Nc4ccc(OCc5cccc(F)c5)c(Cl)c4)c3c2)o1`, for which the inhibition in assay [1] was 0.41%; in assay [2], 0.88%; in assay [3], 2.15%; in assay [4] it was 0.16%; in [5] it was -0.86%; in assay [6], 2.21%. Further, the inhibition is 1.28% in assay [7]; 0.05% in [8]; 1.68% in [9]; 2.47% in assay [10]; 2.91% in [11]; -7.52% in [12]. Besides, the inhibition was 4.57% in [13]; 1.22% in assay [14]; 3.8% in assay [15]; 1.68% in assay [16]; 7.08% in assay [17]; 0.15% in [18]. Further, the inhibition in assay [19] is 1.73%; in assay [20], 0.86%.

Take `Cc1cccc(Nc2ncc(-c3ccccc3)o2)c1`: the inhibition is 2.13% in [1]; 1.63% in [2]; 2.62% in assay [3]; 3.96% in assay [4]; 2.16% in assay [5]; 0.65% in [6]. The inhibition stood at 1.3% in [7]; 3.82% in assay [8]; 4.04% in assay [9]; 4.67% in assay [10]; 6.16% in [11]; 2.69% in assay [12]. For the same compound, the inhibition is 19.2% in assay [13]; 0.14% in [14]; 0.64% in assay [15]; 1.19% in [16]; 4.26% in assay [17]; 1.45% in assay [18]. The inhibition in assay [19] amounted to 3.78%; in [20], 4.05%.

On to `CNC(=O)c1cc(-c2ccc(F)cc2)cc(-c2ccc(S(=O)(=O)N3CCCC3)cc2)c1N`, for which the inhibition in assay [1] is 1.28%; in assay [2], 2.26%; in assay [3], 1.89%; in assay [4], 2.87%; in [5] it was 0.33%; in [6], 2.62%. In addition, the inhibition in assay [7] amounted to 3.57%; in assay [8], 1.77%; in assay [9], 2.03%; in assay [10], 6.28%; in assay [11], 2.93%; in [12] it was 1.2%. The inhibition in assay [13] was 1.2%; in assay [14] it was 1.39%; in assay [15] it was -2.02%; in [16], 0.91%; in [17], 2.02%; in assay [18], -0.49%. In addition, the inhibition stood at 1.09% in [19] and 0.94% in [20].

The values are drawn from ChEMBL document CHEMBL1961873, “Compounds: GSK PKIS; Assays: Nanosyn kinase panel” (2012).
